Among all 640,000 compounds or so, about 9,300 (1.5%) were called active. Cut-off read from the data, not from the text of the source: active = inhibition above about 32%; inactive = the rest. The sample as a whole holds a higher share of actives than the screen did.

The assay can be described thus: TEAD-YAP interaction inhibition, primary screen, TEAD-YAP interaction inhibitor project, luminescence, HEK-TIYL cells (AID 1259422).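 Note: 0% = median of test compound wells and 100% = reference inhibitor wells.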 Conditions: TEAD-Gal4/YAP UAS-luciferase luminescence, at 9.12 µM, stronger effect = higher value.
Usually inhibition stands for the drop in the measured response relative to a control, in per cent. In the case of `CC(Cc1ccco1)NC(=O)Nc1ccc2c(c1)OCO2` (centres undefined), the inhibition was -9.4% (inactive).

With `Cc1cc(C(=O)COC(=O)c2ccc([N+](=O)[O-])o2)c(C)n1Cc1cccs1`, the inhibition was 0.16% (inactive).

With `CCOC(=O)c1c(NC(=O)c2cc(OC)c(OC)c(OC)c2)sc(C(=O)N2CCCC2)c1C`, the inhibition was -7.23% (inactive).

On to `COc1ccc(OCC(=O)c2ccc(F)cc2)c(C#N)c1`, for which the inhibition is -65.6% (inactive).

As to `CC(C)(C)C(=O)Nc1ccc(-c2csc(N)n2)cc1`, the inhibition was -22.9% (inactive).

With `O=C(Oc1ccc2c(c1)C(=O)c1cc(OC(=O)c3cccnc3)ccc1-2)c1cccnc1`, the inhibition was -14.7% (inactive).

Consider `CC(C(=O)N(C)c1ccccc1)N1C(=O)NC(c2ccccc2)(c2ccccc2)C1=O` (centres undefined), for which the inhibition is 6.96% (inactive).

In the case of `CCOc1ccc(/C=C(\C#N)c2nc3ccccc3c(=O)[nH]2)cc1OC`, the inhibition was -0.7% (inactive).

For the molecule `CCn1c(=O)cc(SCC(=O)Nc2cccc([N+](=O)[O-])c2C)c2ccccc21`, the inhibition was -12.2% (inactive).

Regarding `COc1ccccc1NC(=O)Cn1cnc2sc(C(=O)Nc3ccc(F)cc3Cl)c(C)c2c1=O`, the inhibition is 10.1% (inactive).

Turning to `O=C(CC(=O)N1CCc2ccccc21)C(=O)CC(=O)N1CCc2ccccc21`, the inhibition was 8.39% (inactive).

On to `COc1cc(Nc2cc(C(=O)NCc3nc4ccccc4[nH]3)ccn2)cc(OC)c1OC`, for which the inhibition was 2.93% (inactive).

Consider `CCCCC(=O)NC(c1ccc(OC)c(OC)c1)c1ccc2cccnc2c1O` (centres undefined), for which the inhibition was 89.2% (active).

With `CC(=O)C1=C(O)C(=O)N(c2ccc(C(=O)O)c(O)c2)C1c1ccccc1` (centres undefined), the inhibition was 1.91% (inactive).

With `Cc1ccc(CCNC(=O)CCCNS(=O)(=O)c2ccc3c(c2)CCC(=O)N3)cc1`, the inhibition was 1.68% (inactive).

`O=C(CN1CCN(Cc2nc(-c3ccco3)cs2)CC1)NCc1ccc2c(c1)OCO2`: the inhibition is -0.64% (inactive).

`Cn1c(Nc2nc(NCCN3CCOCC3)c3ncn(-c4ccccc4)c3n2)nc2ccccc21`: the inhibition is 25.9% (inactive).

`O=[N+]([O-])c1ccc(OCc2nnc(SCCN3CCOCC3)n2-c2ccccc2)cc1`: the inhibition was 3.41% (inactive).

For the molecule `COc1ccccc1/C=N/NC(=O)c1cc(-c2ccc(C)o2)[nH]n1`, the inhibition was 4.17% (inactive).

Take `COc1ccc(N=C2SC(C(=O)Nc3ccc(C)cc3C)CC(=O)N2CCc2ccc(OC)c(OC)c2)cc1` (centres undefined): the inhibition was 9.84% (inactive).

On to `COc1ccc(NC(=O)c2sc3nc(-c4cccc([N+](=O)[O-])c4)cn3c2C)cc1`, for which the inhibition was 4.9% (inactive).

For `CCN(CC)CCCNCc1ccc(F)cc1Cl`, the inhibition was -3.24% (inactive).

Turning to `COc1ccc(Cl)cc1NC(=O)c1cnc(N2CCN(c3ncccn3)CC2)c2ccccc12`, the inhibition is 12.9% (inactive).

Turning to `COc1ccc2cc(C)c3nn(CN4CCOCC4)c(=O)n3c2c1`, the inhibition was 1.32% (inactive).

For `O=C(Nc1nc(-c2ccc3ccccc3c2)cs1)c1cc(-c2ccc(Br)cc2)nc2ccccc12`, the inhibition was -0.33% (inactive).

With `CC(=O)Oc1ccc(C(=O)Nc2ccncc2)cc1`, the inhibition is 1.93% (inactive).

Consider `Cc1ccc(NC(=O)CN2CCN(c3cccc(Cl)c3)CC2)cc1`, for which the inhibition is 5.46% (inactive).

On to `Cc1ccc(CNC(=O)C(=O)N/N=C/c2ccccc2I)cc1`, for which the inhibition was -10.4% (inactive).

With `CCOc1cccc(-c2cc(C(=O)N/N=C/c3ccccc3O)[nH]n2)c1`, the inhibition is -2.87% (inactive).

In the case of `COc1cc(NS(=O)(=O)c2c(C)ccc3nsnc23)c2ncccc2c1`, the inhibition is -0.3% (inactive).

`COc1cc(NC(=O)c2sc3[nH]c(=O)c(C(=O)O)cc3c2N)c(OC)cc1Cl`: the inhibition is -5.84% (inactive).

Turning to `NC1=NC(=Nc2ccc(N3CCCCC3)cc2)c2ccccc21`, the inhibition was 60.5% (active).

Turning to `CCc1nc(SCC(N)=O)c2c3c(sc2n1)CCCC3`, the inhibition was -22.7% (inactive).

In the case of `CCN(Cc1ccccc1)S(=O)(=O)c1cc(C(=O)Nc2cccc(C)c2)ccc1F`, the inhibition is 51.1% (active).

`CCOC(=O)c1cnc2nc(NCc3cccc(OC)c3)[nH]n2c1=O`: the inhibition is 3.92% (inactive).

In the case of `CC1=C(C(=O)NCc2cccs2)C2(CCCCC2)OC1=O`, the inhibition is 13.8% (inactive).

As for `Cc1nc(N2CCN(c3ccccn3)CC2)c2c(C)c(C(=O)NCCN3CCOCC3)sc2n1`, the inhibition is 14.5% (inactive).

For the molecule `O=C(CSCC(=O)Nc1ccc2ccccc2c1)NCC1CCCO1` (centres undefined), the inhibition was -13.5% (inactive).

For the molecule `COc1cc(C(=O)N/N=C/c2cccs2)cc(OC)c1OC`, the inhibition was 61.3% (active).

On to `CCCCC(=O)NC1(C(F)(F)F)C(=O)N(C2CCCCC2)C(C)=C1C(=O)OCC` (centres undefined), for which the inhibition is 18.5% (inactive).

With `Cc1ccc(-c2noc(CCC(=O)N(C)c3ccccc3Cl)n2)cc1`, the inhibition was 13.7% (inactive).

Turning to `CCOC(=O)C1CCN(S(=O)(=O)c2cc(Br)ccc2OCC)CC1`, the inhibition was 0.17% (inactive).

Turning to `Cc1ccc(S(=O)(=O)N(C(=O)NC(=O)Nc2ccccc2Cl)c2ccc(Cl)cc2)cc1`, the inhibition is -3.29% (inactive).

Regarding `Cc1ccc(C(NC(=O)Cc2ccccc2)c2ccc3cccnc3c2O)cc1` (centres undefined), the inhibition was 82.5% (active).

In the case of `COc1ccc(-c2nc3ccccc3n2Cc2ccccc2)cc1OC`, the inhibition is -0.42% (inactive).

As for `O=C(NCc1ccon1)c1cccc(OC2CCN(C(=O)C3CC3)CC2)c1`, the inhibition is -8.88% (inactive).

As to `CCCCN(CCCC)C(=O)Nc1nc2ccccc2[nH]1`, the inhibition is 59.5% (active).

As to `N#Cc1ccc(C(=O)Nc2ccc(Cc3ccncc3)cc2)c(F)c1`, the inhibition was 55.3% (active).

For `[O-][n+]1onc2c1CCc1[nH]c(-c3ccccc3)nc1-2`, the inhibition is 41.9% (active).

As for `O=c1cc(-c2ccccc2)[nH]c2nc(Cl)ccc12`, the inhibition was 50.5% (active).

For `c1cc(-c2ocnc2-c2ncco2)cc(Nc2ccc(N3CCOCC3)cc2)n1`, the inhibition was 38.6% (active).

`CC1CC(=O)Nc2ccccc2N1C(=O)Cc1ccc(Cl)cc1` (centres undefined): the inhibition is -16.4% (inactive).

`CSc1nnc(-c2ccncc2)n1CCCN1CCCC1=O`: the inhibition was 58.9% (active).

As for `Cn1c(C2COc3ccccc3O2)nc2ccc(-c3cn[nH]c3)cc21` (centres undefined), the inhibition was -90.1% (inactive).

Regarding `COC(=O)c1cnn2c(C(F)(F)F)cc(-c3ccc(Br)cc3)nc12`, the inhibition is 13.7% (inactive).

On to `COc1cccc(/C=N/Nc2ncnc3nc[nH]c23)c1OC`, for which the inhibition was 37.2% (active).

For the molecule `O=C(Nc1ccc(Cl)c(C(=O)O)c1)c1ncn[nH]1`, the inhibition was 1.11% (inactive).

As to `COc1cccc(-c2cnc3c(Nc4ccc(C(N)=O)cc4)nccn23)c1`, the inhibition was -21.2% (inactive).

`CCCOc1ccc(N2C(=O)CC(NCCc3ccc(Cl)cc3)C2=O)cc1` (centres undefined): the inhibition is -11% (inactive).

The values above are taken from PubChem BioAssay AID1259422 (The Scripps Research Institute Molecular Screening Center, 2018).
